Experiment [1] has as its target Sphingosine kinase 1 (Homo sapiens) (UniProt Q9NYA1). Particulars: at 1 µM.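 Further: mean SPHK1 inhibition value reported from the GSK PKIS kinase panel screen.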
For experiment [2], the target named is T1, Sphingosine kinase 2 (Homo sapiens) (UniProt Q9NRA0).
T1 sequence (whole entry): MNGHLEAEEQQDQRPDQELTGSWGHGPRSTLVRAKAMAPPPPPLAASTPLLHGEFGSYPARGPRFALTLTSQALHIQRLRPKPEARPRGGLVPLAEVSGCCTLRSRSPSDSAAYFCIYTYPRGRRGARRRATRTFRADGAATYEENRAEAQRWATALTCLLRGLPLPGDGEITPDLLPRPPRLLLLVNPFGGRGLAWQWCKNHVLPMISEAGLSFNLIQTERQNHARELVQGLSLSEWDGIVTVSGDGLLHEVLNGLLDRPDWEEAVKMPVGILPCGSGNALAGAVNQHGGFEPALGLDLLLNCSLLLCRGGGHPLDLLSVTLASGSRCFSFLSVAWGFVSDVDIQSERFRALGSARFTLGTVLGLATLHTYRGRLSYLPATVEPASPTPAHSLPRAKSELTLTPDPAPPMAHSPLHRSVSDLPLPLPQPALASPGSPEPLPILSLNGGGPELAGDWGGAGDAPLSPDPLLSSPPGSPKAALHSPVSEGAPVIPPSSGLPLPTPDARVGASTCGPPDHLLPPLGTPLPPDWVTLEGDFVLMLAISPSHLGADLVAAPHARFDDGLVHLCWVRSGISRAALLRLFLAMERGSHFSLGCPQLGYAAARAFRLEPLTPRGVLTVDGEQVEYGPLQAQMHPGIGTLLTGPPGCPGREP
Particulars: at 0.1 µM.

Experiment [3] deals with T1, Sphingosine kinase 2 (Homo sapiens). To be noted: at 1 µM.
Experiment [4] addresses Casein kinase II subunit alpha (Homo sapiens) (UniProt P68400). Particulars: at 0.1 µM.
Experiment [5] has the same target. To be noted: at 1 µM.
In experiment [6] the target is T2, Inhibitor of nuclear factor kappa-B kinase subunit alpha (Homo sapiens) (UniProt O15111).
T2 sequence (whole entry): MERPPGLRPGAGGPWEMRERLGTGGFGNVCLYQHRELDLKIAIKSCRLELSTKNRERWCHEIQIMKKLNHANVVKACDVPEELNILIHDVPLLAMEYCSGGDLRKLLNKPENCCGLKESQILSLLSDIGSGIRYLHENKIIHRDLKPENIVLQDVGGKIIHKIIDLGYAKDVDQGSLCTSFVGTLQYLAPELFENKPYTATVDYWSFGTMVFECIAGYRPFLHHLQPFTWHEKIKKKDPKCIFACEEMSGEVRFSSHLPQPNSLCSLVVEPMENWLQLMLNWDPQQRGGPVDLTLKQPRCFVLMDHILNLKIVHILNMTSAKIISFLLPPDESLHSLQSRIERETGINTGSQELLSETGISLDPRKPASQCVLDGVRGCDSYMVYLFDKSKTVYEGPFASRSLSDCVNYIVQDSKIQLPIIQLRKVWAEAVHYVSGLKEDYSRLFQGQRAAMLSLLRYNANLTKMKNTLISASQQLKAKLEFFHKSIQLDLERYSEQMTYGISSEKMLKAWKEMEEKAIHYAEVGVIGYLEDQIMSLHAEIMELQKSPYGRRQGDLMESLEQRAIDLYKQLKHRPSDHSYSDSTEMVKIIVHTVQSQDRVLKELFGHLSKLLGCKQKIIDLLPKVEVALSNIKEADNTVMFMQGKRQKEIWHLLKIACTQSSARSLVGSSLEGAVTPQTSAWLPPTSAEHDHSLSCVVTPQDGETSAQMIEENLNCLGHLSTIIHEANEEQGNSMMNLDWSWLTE
To be noted: at 0.1 µM.

Experiment [7] deals with T2, Inhibitor of nuclear factor kappa-B kinase subunit alpha (Homo sapiens). To be noted: at 1 µM.
For experiment [8], the target named is T3, Inhibitor of nuclear factor kappa-B kinase subunit beta (Homo sapiens) (UniProt O14920).
T3 sequence (whole entry): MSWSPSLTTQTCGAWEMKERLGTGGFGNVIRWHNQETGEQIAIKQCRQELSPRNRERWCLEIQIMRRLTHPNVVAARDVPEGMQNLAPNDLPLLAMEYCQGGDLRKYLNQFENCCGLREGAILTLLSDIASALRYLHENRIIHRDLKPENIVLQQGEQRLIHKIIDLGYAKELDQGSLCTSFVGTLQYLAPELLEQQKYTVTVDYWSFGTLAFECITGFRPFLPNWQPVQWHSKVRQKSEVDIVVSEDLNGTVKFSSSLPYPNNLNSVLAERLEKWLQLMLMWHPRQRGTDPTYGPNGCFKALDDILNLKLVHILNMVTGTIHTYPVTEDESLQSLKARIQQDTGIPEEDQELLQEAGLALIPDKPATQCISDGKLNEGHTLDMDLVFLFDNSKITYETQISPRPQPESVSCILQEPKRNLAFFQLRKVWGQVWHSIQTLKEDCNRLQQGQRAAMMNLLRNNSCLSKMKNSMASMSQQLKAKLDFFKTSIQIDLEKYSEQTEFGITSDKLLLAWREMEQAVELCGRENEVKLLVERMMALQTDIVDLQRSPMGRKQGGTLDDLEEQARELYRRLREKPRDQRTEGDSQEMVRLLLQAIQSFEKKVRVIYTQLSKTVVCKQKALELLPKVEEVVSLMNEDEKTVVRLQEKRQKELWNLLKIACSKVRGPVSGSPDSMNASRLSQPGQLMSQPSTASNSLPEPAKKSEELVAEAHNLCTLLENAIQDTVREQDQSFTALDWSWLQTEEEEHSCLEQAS
To be noted: at 0.1 µM.

In experiment [9] the target is T3, Inhibitor of nuclear factor kappa-B kinase subunit beta (Homo sapiens). Particulars: at 1 µM.
The target of experiment [10] is T4, Inhibitor of nuclear factor kappa-B kinase subunit epsilon (Homo sapiens) (UniProt Q14164).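 Further: mean inhibition of IKKε reported, from the GSK PKIS dataset.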
T4 sequence (whole entry): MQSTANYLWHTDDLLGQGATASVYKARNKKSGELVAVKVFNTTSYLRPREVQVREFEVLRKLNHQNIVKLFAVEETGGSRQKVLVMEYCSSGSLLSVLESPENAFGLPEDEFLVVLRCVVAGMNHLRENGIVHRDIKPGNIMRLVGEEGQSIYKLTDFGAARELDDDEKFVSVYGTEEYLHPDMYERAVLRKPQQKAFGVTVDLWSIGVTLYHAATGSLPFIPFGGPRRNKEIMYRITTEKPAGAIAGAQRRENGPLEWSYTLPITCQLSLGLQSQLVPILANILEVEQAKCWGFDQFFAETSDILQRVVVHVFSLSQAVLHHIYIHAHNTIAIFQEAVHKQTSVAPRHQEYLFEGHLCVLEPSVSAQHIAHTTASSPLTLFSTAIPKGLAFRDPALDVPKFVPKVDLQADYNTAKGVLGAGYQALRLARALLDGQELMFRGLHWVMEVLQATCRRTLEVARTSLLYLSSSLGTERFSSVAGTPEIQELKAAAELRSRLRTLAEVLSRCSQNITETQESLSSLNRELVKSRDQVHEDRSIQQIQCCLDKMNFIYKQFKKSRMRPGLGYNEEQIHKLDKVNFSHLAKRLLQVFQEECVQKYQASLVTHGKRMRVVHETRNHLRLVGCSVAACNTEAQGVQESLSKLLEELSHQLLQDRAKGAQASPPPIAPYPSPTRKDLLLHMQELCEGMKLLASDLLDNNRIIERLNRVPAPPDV
To be noted: at 0.1 µM.

Among the data in ChEMBL document CHEMBL1961873, “Compounds: GSK PKIS; Assays: Nanosyn kinase panel” (2012) are inhibition values, retold here.

Casein kinase II subunit alpha (Homo sapiens), sequence (P68400 whole entry, looked up): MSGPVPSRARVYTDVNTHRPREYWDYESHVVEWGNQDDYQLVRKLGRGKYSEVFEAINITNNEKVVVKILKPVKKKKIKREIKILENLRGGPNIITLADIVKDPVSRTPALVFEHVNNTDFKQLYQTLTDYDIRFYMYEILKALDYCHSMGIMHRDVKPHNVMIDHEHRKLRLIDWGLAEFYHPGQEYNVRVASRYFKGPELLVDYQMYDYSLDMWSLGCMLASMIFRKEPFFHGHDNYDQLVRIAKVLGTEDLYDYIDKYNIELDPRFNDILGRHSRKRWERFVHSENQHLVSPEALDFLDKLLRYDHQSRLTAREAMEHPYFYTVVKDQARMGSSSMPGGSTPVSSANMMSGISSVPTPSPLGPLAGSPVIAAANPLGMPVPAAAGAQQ
Sphingosine kinase 1 (Homo sapiens), sequence (Q9NYA1 whole entry): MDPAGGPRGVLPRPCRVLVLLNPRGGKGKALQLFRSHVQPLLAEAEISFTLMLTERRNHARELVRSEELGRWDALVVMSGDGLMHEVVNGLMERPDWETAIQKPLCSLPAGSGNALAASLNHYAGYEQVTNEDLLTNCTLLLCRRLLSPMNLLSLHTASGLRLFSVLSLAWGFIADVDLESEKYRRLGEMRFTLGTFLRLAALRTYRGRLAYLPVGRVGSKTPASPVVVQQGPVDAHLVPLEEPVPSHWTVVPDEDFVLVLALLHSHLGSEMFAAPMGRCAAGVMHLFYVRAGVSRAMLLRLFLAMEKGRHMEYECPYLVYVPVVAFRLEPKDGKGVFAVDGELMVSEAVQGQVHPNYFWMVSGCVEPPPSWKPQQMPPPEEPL

Turning to `COc1cc2ncn(-c3cc(OCc4ccccc4S(C)(=O)=O)c(C#N)s3)c2cc1OC`, the inhibition in experiment [1] was -0.15%; in experiment [2] it was 0.46%; in experiment [3], -2.2%; in experiment [4], 2.39%; in experiment [5], 5%; in [6], 6.91%. Moreover, the inhibition worked out at 5.75% in experiment [7], 3.44% in experiment [8], 1.17% in experiment [9] and 42.5% in experiment [10].

As for `CC(C)c1ccc(Nc2nccc(-c3cnn4ncccc34)n2)cc1`, the inhibition in experiment [1] is 7.28%; in experiment [2], 0.26%; in [3] it was -0.48%; in experiment [4], 10.7%; in experiment [5], 43.4%; in [6] it was 18.7%. Also, the inhibition in experiment [7] was found to be 64.1%; in experiment [8] it was 7.7%; in experiment [9], 23%; in experiment [10], 4.12%.

For the compound `NS(=O)(=O)c1cccc(-c2cc3ccncc3cc2OCc2ccccc2)c1`, the inhibition was 0.02% in [1]; -1.2% in experiment [2]; 0.96% in experiment [3]; 1.61% in experiment [4]; -1.22% in [5]; 8.21% in experiment [6]. Also, the inhibition was 10.9% in experiment [7], 7.94% in experiment [8], 10.7% in [9] and 4.52% in experiment [10].

For the compound `c1ccc(Cc2nc3ccc(Nc4ncnc5ccccc45)cc3[nH]2)cc1`, the inhibition is -0.48% in experiment [1]; 0.11% in experiment [2]; -0.64% in experiment [3]; 3.02% in experiment [4]; 9.95% in [5]; -0.9% in experiment [6]. In addition, the inhibition stood at 6.86% in experiment [7], 5.53% in [8], 8.45% in experiment [9] and 5.38% in experiment [10].

Regarding `O=S(=O)(CCOCc1ccc(-c2ccc3ncnc(Nc4ccc(OCc5cccc(F)c5)c(Cl)c4)c3c2)o1)c1ccccc1`, the inhibition in experiment [1] amounted to 1.2%; in experiment [2], 0.14%; in experiment [3] it was 14.2%; in experiment [4] it was 1.35%; in experiment [5] it was 4.52%; in [6], 1.54%. The inhibition is 4.26% in [7], -0.1% in experiment [8], 0.7% in [9] and 1.59% in experiment [10].

Turning to `CC(C)c1ccc2c(c1)NC(=O)/C2=N/Nc1ccc(S(N)(=O)=O)cc1`, the inhibition is -1.85% in experiment [1]; 0.61% in experiment [2]; 1.73% in experiment [3]; 4.26% in experiment [4]; 0.39% in experiment [5]; -1.84% in [6]. Further, the inhibition in experiment [7] was -4.08%; in experiment [8] it was 1.01%; in experiment [9], 0.14%; in [10], -1.18%.

On to `NC(=O)c1sc(-n2cnc3ccccc32)cc1OCc1ccccc1Br`, for which the inhibition was -0.07% in [1]; 1.77% in experiment [2]; 0% in experiment [3]; 5.03% in [4]; 5.76% in experiment [5]; 4.61% in experiment [6]. Also, the inhibition in experiment [7] worked out at 7.53%; in experiment [8] it was 4.02%; in experiment [9], 5.66%; in [10], 8.4%.

Turning to `Oc1cccc(-c2nc(-c3ccccc3)[nH]c2-c2ccncc2)c1`, the inhibition in [1] is -1.58%; in [2], 0.02%; in experiment [3], -1.65%; in experiment [4], 3.96%; in experiment [5], 9.51%; in [6], 2.95%. Also, the inhibition in experiment [7] was determined as 5.47%; in experiment [8] it was 5.25%; in [9], 3.12%; in [10], 5.43%.

As to `Cc1nc(-c2ccccc2)n2nc(NCCCN3CCOCC3)ncc12`, the inhibition in experiment [1] was -2.26%; in experiment [2], -1.13%; in experiment [3] it was -0.14%; in experiment [4], 13.3%; in experiment [5] it was 6.84%; in experiment [6], -0.66%. Moreover, the inhibition in experiment [7] was determined as 5.55%; in [8], 2.75%; in [9], 4.98%; in experiment [10] it was 4.87%.

`CN(C)CCCn1c(-c2nonc2N)nc2cnccc21`: the inhibition in experiment [1] was -0.88%; in [2] it was 0.92%; in experiment [3], 0.09%; in experiment [4], 1.4%; in experiment [5] it was -1.56%; in experiment [6], 5.57%. Further, the inhibition in [7] is 4.33%; in experiment [8], 6.47%; in experiment [9], 4.26%; in [10], 4.73%.
